Source: PubChem BioAssay (Broad Institute)
aSyn 5UTR act: Activators via SNCA 5'UTR binding, MLPCN. alpha-synuclein 5'UTR reporter, activators screen. 300,000 compounds, 7.1% hits. activity score, % (tested at 7.5 µM), hits read low; in the data active = activity score below about -60%
Of the large screens only hits and unclear results are named; the others gave an inactive call. Only a sample is shown.

O=[N+]([O-])c1ccc(N/N=C/c2cccc(O)c2O)cc1	aSyn 5UTR act -170
O=C(N/N=C/c1ccc2c(c1)OCO2)C1CC1	aSyn 5UTR act -66.7
Cc1[nH]n(C(N)=S)c(=O)c1N=Nc1cccc(Cl)c1	aSyn 5UTR act -126.4
CC1CCN(Cc2c(C(=O)N/N=C/c3ccccc3O)nnn2-c2nonc2N)CC1	none
CC1CCC(NC(=O)C(=O)Nc2ccc3c(c2)OCO3)CC1 (centres undefined)	aSyn 5UTR act -114
Cc1nn(Cc2ccc(Cl)cc2)c(C)c1NC(=O)c1cc(-c2ccc3c(c2)OCO3)on1	none
CCOc1ccc2c(=O)c(Oc3ccccc3OCC)coc2c1	aSyn 5UTR act -100
CC1CCN(C(=O)COC(=O)c2ccccc2NC(=O)c2ccco2)CC1	aSyn 5UTR act -72.5
O=C(N/N=C/C(Br)=C/c1ccccc1)c1cc(-c2ccco2)[nH]n1	aSyn 5UTR act -62
CC(C)(C)C1CCc2c(sc3c2C(=O)NC(c2ccco2)N3)C1 (centres undefined)	aSyn 5UTR act -186
CCCc1cc(C(=O)NCC(C)C)no1	aSyn 5UTR act -105.6
Clc1ccc2c(c1)C1OCCC1C(c1ccco1)N2 (centres undefined)	aSyn 5UTR act -125
CCOc1ccc2nc(NC(=O)Nc3ccccc3)sc2c1	aSyn 5UTR act -131
Nc1nc2ccc(OC(F)(F)F)cc2s1	aSyn 5UTR act -74
c1ccc2c(c1)NC1(CCCCCC1)n1c-2nc2ccccc21	aSyn 5UTR act -142
COc1ccc(C(NC(C)=O)c2ccc3cccnc3c2O)c(OC)c1 (centres undefined)	none
O=C(N/N=C/c1ccc(-c2ccccc2[N+](=O)[O-])o1)[C@H]1C[C@@H]1c1ccccc1	aSyn 5UTR act -79
O=C(Nc1ccccn1)Nc1cccs1	aSyn 5UTR act -76.8
O=C(Nc1nnc(-c2ccccc2)o1)C1CCCCC1	aSyn 5UTR act -63
CCOC(=O)c1c(C)oc2c1c(C(c1ccccc1)N1CCOCC1)c(O)c1ccccc12 (centres undefined)	aSyn 5UTR act -205
Cc1sc(NC(=O)c2ccccc2F)c(CN2CCCCC2)c1C	aSyn 5UTR act -124.0
CSc1cccc(NC(=O)c2cnn3ccccc23)c1	aSyn 5UTR act -100
Oc1ccc(Br)cc1-c1ccn[nH]1	aSyn 5UTR act -69
c1ccc(CN=C2NN=C(c3ccccc3)CS2)cc1	aSyn 5UTR act -182
Cc1ccc(-c2csc3nc(C)n(N)c(=O)c23)o1	aSyn 5UTR act -130.2
Cc1ccc(NC(=O)c2cc(-c3ccccc3O)n[nH]2)cc1Cl	aSyn 5UTR act -110
CCOC(=O)c1cnc(Nc2nc3ccccc3o2)nc1CSc1nnc(C)s1	aSyn 5UTR act -86
O=[N+]([O-])/C=C\c1ccc(N2CCCC2)c(F)c1	aSyn 5UTR act -142
N/C(=N\OC(=O)c1ccc(Br)cc1)c1ccncc1	aSyn 5UTR act -110
Nc1c(C(=O)c2cccs2)oc2ccccc12	aSyn 5UTR act -98.9
Cc1cc(=O)n2[nH]c(-c3ccc(F)cc3)cc2n1	aSyn 5UTR act -64.4
Cc1scc(C(=O)N/N=C/c2ccco2)c1C	aSyn 5UTR act -86
CCOC(=O)c1c(C)[nH]c(C(=O)OCc2ccccc2F)c1C	aSyn 5UTR act -110.3
O=C(Nc1nc2ccccc2[nH]1)c1cccs1	aSyn 5UTR act -91
COc1ccc(-c2cc(-c3ccc(Cl)cc3)n[nH]2)c(O)c1	aSyn 5UTR act -202
O=C(NCc1ccco1)c1ccc(Oc2ccccc2)cc1	aSyn 5UTR act -87
C/C(=N\N1CCN(Cc2ccccc2)CC1)c1ccco1	aSyn 5UTR act -80.4
C=C(C)c1sc(-c2ccc(Cl)cc2)nc1C	aSyn 5UTR act -223
Cc1ccc(SCC(=O)c2ccc[nH]2)cc1	aSyn 5UTR act -126
O=C(Nc1ccc2c(c1)OCO2)N1CCC(CO)(CC2CCCCO2)CC1 (centres undefined)	aSyn 5UTR act -91
Cc1cc(O)c(NC(=O)c2cc([N+](=O)[O-])ccc2Cl)cc1C	aSyn 5UTR act -106
O=C(NNC(=S)Nc1ccccc1)c1ccccc1[N+](=O)[O-]	aSyn 5UTR act -77
Cc1cccc(-c2cnn(-c3ccccc3)c2N)c1	aSyn 5UTR act -128.6
COc1ccc(-c2nnc(SCC(=O)c3cccs3)o2)cc1	aSyn 5UTR act -140
O=C(Nc1ccc(-c2cn3ccccc3n2)cc1)c1ccco1	aSyn 5UTR act -208.5
CCOC(=O)C1=C(N)n2c(s/c(=C\c3ccco3)c2=O)=C(C(=O)OCC)C1c1ccco1 (centres undefined)	aSyn 5UTR act -78.4
O=C(Nc1ccc(Br)cc1)c1ccccc1Br	aSyn 5UTR act -199.6
CCCCOc1ccc(NC(=O)c2cnc(C)cn2)cc1	aSyn 5UTR act -113
Cc1ccc(C(=O)Nc2ncc(Cc3ccc(F)cc3)s2)o1	aSyn 5UTR act -106.5
O=C(Nc1cc2c(cc1Cl)OCCCO2)c1ccc(F)cc1	aSyn 5UTR act -89.8
CN(C)c1ccc(/C=C(/C#N)C(=O)NCc2ccccc2)o1	aSyn 5UTR act -96.2
O=[N+]([O-])c1ccc(N/N=C/c2cn(-c3ccccc3)nc2-c2ccccc2)cc1	aSyn 5UTR act -71
Clc1ccc(-c2nnc(NC3=NCCCCC3)o2)cc1	none
CCOc1ccc2nc(NC(=O)c3cnc(C)cn3)sc2c1	aSyn 5UTR act -68.5
CCCNC(=O)C1CC(=O)N(c2ccc(OCc3ccc(F)cc3)cc2)C1 (centres undefined)	aSyn 5UTR act -92
CCOC(=O)c1oc2ccccc2c1N	aSyn 5UTR act -90.0
COc1ccc2cc(C(N)=O)c(=Nc3ccc(C)cc3)oc2c1	aSyn 5UTR act -62
O=C(OCc1nnc(-c2ccc(Cl)cc2)o1)C12CC3CC(CC(O)(C3)C1)C2	aSyn 5UTR act -205
Cc1ccccc1/C=N\NC(=O)c1ccccc1-n1cccc1	aSyn 5UTR act -65
COc1ccc(NC(=O)Nc2nc3c(s2)CCCC3)cc1	aSyn 5UTR act -155
COc1ccccc1CN1CC(C(=O)NCc2c(F)ccc(C)c2F)CCC1=O (centres undefined)	aSyn 5UTR act -72
Cc1nc2c(sc3nc4c(cc32)COC(C)(C)C4)c(=O)n1Cc1ccccc1	aSyn 5UTR act -109
Cc1ccc(-c2nnc(-c3cccs3)o2)cc1	aSyn 5UTR act -93
COc1ccccc1NC(=O)Nc1ccc(N2CCOCC2)cc1	aSyn 5UTR act -134
Cc1cc(NC(=O)Nc2ccccc2F)ccc1Br	aSyn 5UTR act -243
O=C(CCc1ccccc1)Nc1ccccc1	aSyn 5UTR act -80
COc1ccc(N=C(C)C2=C(O)CSC2=O)cc1	aSyn 5UTR act -72.0
Cc1ccc(NC(=O)C(=O)NCCCN2CCCC2=O)cc1	aSyn 5UTR act -70.9
CCOc1ccccc1-n1c(SCC(=O)Nc2ccc(CC)cc2)nc2n[nH]c(C)c2c1=N	none
O=C(Nc1nc2ccccc2[nH]1)C12CC3CC(CC(C3)C1)C2	aSyn 5UTR act -181
Fc1cccc(/C=N/Nc2nc3ccccc3[nH]2)c1	aSyn 5UTR act -160
CN(C)c1ccc(NC(=S)NC23CC4CC(CC(C4)C2)C3)cc1	aSyn 5UTR act -128.5
O=C1C(Cl)=C(Nc2cccc(O)c2)C(=O)N1Cc1ccccc1	aSyn 5UTR act -68.8
COc1ccc(C(=O)O/N=C(/c2ccccc2)c2ccncc2)cc1	aSyn 5UTR act -72
O=C(N/N=C/c1cccc(F)c1)c1ccc(Cl)cc1	aSyn 5UTR act -149.9
CC(C)Sc1nnc(NC(=O)c2ccc3c(c2)OCO3)s1	aSyn 5UTR act -118
CC1(C)CNc2cc(N)ccc2S1	aSyn 5UTR act -73.5
CC(=O)Nc1ccc(NC(=O)COc2ccc(Cl)cc2Cl)cc1	aSyn 5UTR act -117.3
Cc1ccccc1S(=O)(=O)Cc1ccc(C(=O)N2CCN(c3cccc(C)c3C)CC2)o1	none
Cc1ccc(-c2nn(-c3ccccc3)cc2CSC(=N)N)cc1	none
O=C1NC(c2cccs2)Nc2sc3c(c21)CCCC3 (centres undefined)	aSyn 5UTR act -131.2
COc1cc(C(=S)N2CCCC2)ccc1OS(=O)(=O)c1ccc(NC(C)=O)cc1	aSyn 5UTR act -64.2
CSc1ccc(CC(=O)N2CCC(n3nccc3NC(=O)C3CC3)CC2)cc1	aSyn 5UTR act -116
CNc1ccc(/C=C2\COc3ccccc3C2=O)cc1[N+](=O)[O-]	aSyn 5UTR act -118
